In the supplement of paper PMC9948646:

Test system: gramicidin D channels in DC22:1PC lipid vesicles (bilayer-modifying potency)
Assay: initial Tl+ fluorescence quench rate relative to no-drug control (NormRate, gramicidin monomer-dimer shift) (ratio (fold of control)); higher = stronger bilayer-modifying effect (equilibrium shifted toward conducting dimers), active = 1.5 or more
Conditions: 10 µM; lipid concentration 50 µM; temperature: 25 °C
Protocol: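 Stopped-flow fluorescence quench assay: ANTS-loaded DC22:1PC large unilamellar vesicles doped with gramicidin D (1:2000), 50 µM lipid, equilibrated 10 min with 10 µM drug (0.1% DMSO), mixed with Tl+ quench buffer at 25°C. Initial quench rate (Tl+ influx) was fitted with a modified stretched exponential and normalised to the no-drug control rate (NormRate); duplicates from two independent LUV preparations (triplicates for 7 drugs).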

| Structure (SMILES) | initial Tl+ fluorescence quench rate |
| --- | --- |
| CC(C)NCC(=O)Nc1cccc(C(=O)Nc2cccc(C(F)(F)F)c2)c1 | 1.37 (inactive) |
| CC[C@H](C)NC(=O)c1ccc(NC(=O)C2(c3ccccc3)CCCC2)cc1 | 1.75 (active) |
| C[C@H]1CCCCN1C(=O)NCCc1coc(-c2ccc(F)cc2)n1 | 1.06 (inactive) |
| CCOC(=O)NC(=O)c1ccsc1NC(=O)c1nc2ccccc2s1 | 3.21 (active) |
| O=C(Nc1nnc(-c2ccc(Cl)cc2)o1)c1cccc(C(F)(F)F)c1 | 1.07 (inactive) |
| Clc1cccc(CO[C@H]2CCc3ccccc3[C@@H]2n2ccnn2)c1 | 1.37 (inactive) |
| CN1CCN(c2cc(-c3ccc(F)cc3)nc(-c3ccncc3)n2)CC1 | 1.18 (inactive) |
| Clc1ccc(Cl)c(CO[C@H]2CCCC[C@@H]2n2ccnc2)c1 | 1.09 (inactive) |
| Cc1ccc(S(=O)(=O)N2CCN(C(=O)c3cc(-c4ccccc4)[nH]n3)CC2)cc1 | 1.38 (inactive) |
| CCOC(=O)c1cc(-c2csc(Nc3c(C)cc(C)cc3C)n2)on1 | 1.15 (inactive) |
| COc1ccc([C@H]2CC(c3cccs3)=NN2C(=O)c2ccco2)cc1OC | 1.86 (active) |
| CCOc1ccccc1N[C@H](C)C(=O)Nc1cc(C(F)(F)F)ccc1N1CCOCC1 | 1.72 (active) |
| CC(=O)NC[C@@H]1CN(c2ccc(N3CCOCC3)c(F)c2)C(=O)O1 | 1.08 (inactive) |
| COC(=O)Nc1nc2cc(C(=O)c3ccccc3)ccc2[nH]1 | 1.04 (inactive) |
| O=C(NCCc1ccccc1)c1cc(-c2cccnc2)cnc1NCC1CC1 | 2 (active) |
| Cc1cc(NC(=O)c2ccc(Oc3ccc(Cl)cc3O)o2)no1 | 1.11 (inactive) |
| O=C(Nc1ccc(C(F)(F)F)c(C(F)(F)F)c1)c1cc(Cl)ccc1O | 2.9 (active) |
| Cc1cc(C)cc(COc2ccc3c(C)c(CCC(=O)O)c(=O)oc3c2C)c1 | 2.64 (active) |
| COc1cccc(OCC(=O)c2ccc(Br)cc2)c1 | 1.06 (inactive) |

| Structure (SMILES) | initial Tl+ fluorescence quench rate |
| --- | --- |
| O[C@@H](c1cc(C(F)(F)F)nc2c(C(F)(F)F)cccc12)[C@H]1CCCCN1 | 2.24 (active) |
| CCCc1ccc(S(=O)(=O)Nc2ccc(CN3CCN(CC4CC4)CC3)cc2)cc1 | 1.42 (inactive) |
| c1coc(CNc2nc(N3CCCCC3)nc3ccccc23)c1 | 1.02 (inactive) |
| c1ccc(-c2cc(N3CCCCC3)c3ccccc3n2)nc1 | 1.08 (inactive) |
| CCS(=O)(=O)N(Cc1ccco1)Cc1cc2ccc(C)cc2nc1O | 1.26 (inactive) |
| Cc1cc(Cl)c(S(=O)(=O)N2CCCC2)cc1OCC(=O)NC1CCCCC1 | 1.19 (inactive) |
| CN1CCC(NCc2cccc(-c3ccc(S(=O)(=O)NCc4ccccc4)cc3)c2)CC1 | 1.94 (active) |
| COc1ccc(OC)c(NCc2ccc3nc(N)nc(N)c3c2Cl)c1 | 1.54 (active) |
| CCCCc1ccc(C(=O)Nc2nccc3ccccc23)nc1 | 1.33 (inactive) |
| CNc1cc(C)nc([C@@H]2CN(C(=O)c3n[nH]c4ccccc34)CCO2)c1 | 1.11 (inactive) |
| CCN(CC)CCCCCCNc1cc(OC)cc2c(C)ccnc12 | 1.45 (inactive) |
| Cc1ccc2cc([C@@H]3NC(=O)c4ccccc4N3)c(Cl)nc2c1 | 1.08 (inactive) |
| COc1ccccc1CNC(=O)c1cc(C2CC2)nc2c1cnn2C(C)C | 1.62 (active) |
| CC[C@@H]([C@H](C)O)n1ncn(-c2ccc(N3CCN(c4ccc(OC[C@@H]5CO[C@@](Cn6cncn6)(c6ccc(F)cc6F)C5)cc4)CC3)cc2)c1=O | 7.69 (active) |
| Cn1c(=O)c2c(S(C)(=O)=O)snc2n(C)c1=O | 1.19 (inactive) |
| COc1cccc(-c2cc3c(Nc4cccnc4)nccc3[nH]2)c1 | 1.5 (inactive) |
| C[C@H]1c2cccc(O)c2C(=O)C2=C(O)[C@]3(O)C(=O)C(C(N)=O)=C(O)[C@@H](N(C)C)[C@@H]3[C@@H](O)[C@@H]21 | 1.02 (inactive) |
| FC(F)(F)c1cnc(Sc2nnc(-c3ccncc3)o2)c(Cl)c1 | 1.23 (inactive) |
| Cc1cc(Cl)ccc1NC(=O)CCc1ccc(S(=O)(=O)NCC(C)C)cc1 | 1.42 (inactive) |
